# Measurements as given in ChEMBL document CHEMBL5606458, “ASAP - ZIKV NS2B-NS3 protease fluorescence single point” (2024).
# Screen size: about 2,700 compounds; about 160 (5.9%) showed an effect of 50% or more. For the sample, strong results were picked, then their nearest neighbours and some compounds at random.
# Target: Nonstructural protein 3 (Zika virus) (UniProt A0A024AXB9)
# [1] = PRVABC59, Concentration 15.0 uM, Number of replicates 1.0
# [2] = PRVABC59, Concentration 50.0 uM, Number of replicates 1.0
# Chain of Nonstructural protein 3 (Zika virus) (A0A024AXB9 as listed by the source): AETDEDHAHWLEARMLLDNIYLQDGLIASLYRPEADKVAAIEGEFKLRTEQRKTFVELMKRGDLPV
smiles,measurement,setting,value
O=C(N[C@H](CO)CC1CCCCC1)c1cc(Cl)ccc1NS(=O)(=O)c1ccc(Oc2ccccc2Cl)cc1,inhibition,[1],40.7%
C[C@@H](NC(=O)c1cc(Cl)ccc1NS(=O)(=O)c1ccc(Oc2ccccc2Cl)cc1)c1cccc(Br)c1,inhibition,[1],35.8%
O=C(NC(c1ccccc1)c1ccccc1)c1cc(Cl)ccc1NS(=O)(=O)c1ccc(Oc2ccccc2Cl)cc1,inhibition,[1],55%
O=C(NCC(c1ccccc1)c1ccccc1)c1cc(Cl)ccc1NS(=O)(=O)c1ccc(Oc2ccccc2Cl)cc1,inhibition,[1],12.2%
O=C(N[C@@H](CO)Cc1ccccc1)c1cc(Cl)ccc1NS(=O)(=O)c1ccc(Oc2ccccc2Cl)cc1,inhibition,[1],33.2%
O=C(N[C@@H](Cc1ccccc1)c1ccccc1)c1cc(Cl)ccc1NS(=O)(=O)c1ccc(Oc2ccccc2Cl)cc1,inhibition,[1],28.3%
O=C(N[C@@H](c1ccccc1)c1ccc(Br)cc1)c1cc(Cl)ccc1NS(=O)(=O)c1ccc(Oc2ccccc2Cl)cc1,inhibition,[1],8.89%
O=C(N[C@H](CO)Cc1ccc(Cl)cc1)c1cc(Cl)ccc1NS(=O)(=O)c1ccc(Oc2ccccc2Cl)cc1,inhibition,[1],50.2%
O=C(N[C@H](c1ccccc1)c1ccco1)c1cc(Cl)ccc1NS(=O)(=O)c1ccc(Oc2ccccc2Cl)cc1,inhibition,[1],53.4%
Cc1ccc2ccccc2c1NC(=O)c1cc(Cl)ccc1NS(=O)(=O)c1ccc(Oc2ccccc2Cl)cc1,inhibition,[1],26.4%
O=Cc1ccc(N2CCC(C(=O)N3CCC(Oc4ncccn4)CC3)CC2)cc1,inhibition,[2],25.2%
O=Cc1ccc(N2CCC(C(=O)Nc3cc(Cl)nc(Cl)n3)CC2)cc1,inhibition,[2],17.4%
O=C(O)c1cccc(NC(=O)c2cccc(Br)c2)c1,inhibition,"PRVABC59, Concentration 49.5 uM, Number of replicates 2.0, Standard deviation 2.5009940749301487 %",-0.982%
same,inhibition,"PRVABC59, Concentration 99.01 uM, Number of replicates 2.0, Standard deviation 3.0157213975013266 %",0.926%
same,inhibition,"PRVABC59, Concentration 198.0 uM, Number of replicates 2.0, Standard deviation 3.887437163113113 %",4.65%
CC(C)(CNC(=O)c1cc(Cl)ccc1NS(=O)(=O)c1ccc(Oc2ccccc2Cl)cc1)c1cccc(Cl)c1,inhibition,[1],47.6%
O=C(NC1CCN(Cc2ccccc2)CC1)c1cc(Cl)ccc1NS(=O)(=O)c1ccc(Oc2ccccc2Cl)cc1,inhibition,[1],8.32%
O=Cc1ccc(N2CCC(C(=O)NCc3cc(F)ccc3Br)CC2)cc1,inhibition,"PRVABC59, Concentration 10.0 uM, Number of replicates 1.0",4.33%
CCCC[C@H](NC(C)=O)C(=O)N[C@H](C(=O)Nc1cccc(C(N)=O)c1)c1ccc(OCc2ccccc2)cc1,inhibition,"PRVABC59, Concentration 49.5 uM, Number of replicates 2.0, Standard deviation 1.5133642763760644 %",0.392%
same,inhibition,"PRVABC59, Concentration 99.01 uM, Number of replicates 2.0, Standard deviation 2.3397962878359877 %",3.8%
same,inhibition,"PRVABC59, Concentration 198.0 uM, Number of replicates 2.0, Standard deviation 2.8724328178638086 %",7.97%
N=C(N)NCCC[C@H](NC(=O)c1nccs1)C(=O)N[C@@H](CCCCN)C(=O)N[C@@H](C(N)=O)c1ccc(OCc2ccc(C(F)(F)F)cc2)cc1,inhibition,[1],91.8%
same,inhibition,"PRVABC59, Concentration 49.5 uM, Number of replicates 2.0, Standard deviation 0.021859715861266255 %",94.6%
same,inhibition,"PRVABC59, Concentration 49.5 uM, Number of replicates 2.0, Standard deviation 0.024233426369399808 %",96.9%
same,inhibition,"PRVABC59, Concentration 49.5 uM, Number of replicates 2.0, Standard deviation 0.10948739718766008 %",93.8%
same,inhibition,"PRVABC59, Concentration 49.5 uM, Number of replicates 2.0, Standard deviation 0.1218738502028297 %",97.5%
same,inhibition,"PRVABC59, Concentration 49.5 uM, Number of replicates 2.0, Standard deviation 0.12395624169405596 %",92.6%
same,inhibition,"PRVABC59, Concentration 49.5 uM, Number of replicates 2.0, Standard deviation 0.12648640130386196 %",91.3%
same,inhibition,"PRVABC59, Concentration 49.5 uM, Number of replicates 2.0, Standard deviation 0.127991549557883 %",97.2%
same,inhibition,"PRVABC59, Concentration 49.5 uM, Number of replicates 2.0, Standard deviation 0.13878114277667186 %",95.3%
same,inhibition,"PRVABC59, Concentration 49.5 uM, Number of replicates 2.0, Standard deviation 0.18792773988825517 %",89.4%
same,inhibition,"PRVABC59, Concentration 49.5 uM, Number of replicates 2.0, Standard deviation 0.2282484497468692 %",91.2%
same,inhibition,"PRVABC59, Concentration 49.5 uM, Number of replicates 2.0, Standard deviation 0.23805618998274827 %",97%
same,inhibition,"PRVABC59, Concentration 49.5 uM, Number of replicates 2.0, Standard deviation 0.25515230043791925 %",95.5%
same,inhibition,"PRVABC59, Concentration 49.5 uM, Number of replicates 2.0, Standard deviation 0.3144519047683829 %",85.9%
same,inhibition,"PRVABC59, Concentration 49.5 uM, Number of replicates 2.0, Standard deviation 0.8044343068166325 %",87.1%
same,inhibition,"PRVABC59, Concentration 49.5 uM, Number of replicates 2.0, Standard deviation 1.112040214687694 %",90.3%
same,inhibition,"PRVABC59, Concentration 49.5 uM, Number of replicates 2.0, Standard deviation 1.1256998397026805 %",90.4%
same,inhibition,"PRVABC59, Concentration 49.5 uM, Number of replicates 2.0, Standard deviation 1.7230548786677078 %",84.5%
same,inhibition,"PRVABC59, Concentration 49.5 uM, Number of replicates 2.0, Standard deviation 1.876040520916915 %",90.3%
same,inhibition,"PRVABC59, Concentration 49.8 uM, Number of replicates 2.0, Standard deviation 1.8581405857669444 %",97.9%
same,inhibition,"PRVABC59, Concentration 49.95 uM, Number of replicates 2.0, Standard deviation 2.309253478244507 %",87.4%
same,inhibition,"PRVABC59, Concentration 50.0 uM, Number of replicates 2.0, Standard deviation 0.36743959706585505 %",88.7%
same,inhibition,"PRVABC59, Concentration 99.01 uM, Number of replicates 2.0, Standard deviation 0.0 %",93.4%
same,inhibition,"PRVABC59, Concentration 99.01 uM, Number of replicates 2.0, Standard deviation 0.012046580828777775 %",94.9%
same,inhibition,"PRVABC59, Concentration 99.01 uM, Number of replicates 2.0, Standard deviation 0.02911571730090177 %",93.7%
same,inhibition,"PRVABC59, Concentration 99.01 uM, Number of replicates 2.0, Standard deviation 0.06378807510947981 %",97.6%
same,inhibition,"PRVABC59, Concentration 99.01 uM, Number of replicates 2.0, Standard deviation 0.067278508515758 %",98.8%
same,inhibition,"PRVABC59, Concentration 99.01 uM, Number of replicates 2.0, Standard deviation 0.0706826251762859 %",98.7%
same,inhibition,"PRVABC59, Concentration 99.01 uM, Number of replicates 2.0, Standard deviation 0.071545792633789 %",97.3%
same,inhibition,"PRVABC59, Concentration 99.01 uM, Number of replicates 2.0, Standard deviation 0.07721572387026257 %",95.8%
same,inhibition,"PRVABC59, Concentration 99.01 uM, Number of replicates 2.0, Standard deviation 0.10372575440882682 %",99%
same,inhibition,"PRVABC59, Concentration 99.01 uM, Number of replicates 2.0, Standard deviation 0.10948739718766008 %",97%
same,inhibition,"PRVABC59, Concentration 99.01 uM, Number of replicates 2.0, Standard deviation 0.11599352189858977 %",97.7%
same,inhibition,"PRVABC59, Concentration 99.01 uM, Number of replicates 2.0, Standard deviation 0.1471970254873272 %",98.8%
same,inhibition,"PRVABC59, Concentration 99.01 uM, Number of replicates 2.0, Standard deviation 0.27009049224933246 %",94.8%
same,inhibition,"PRVABC59, Concentration 99.01 uM, Number of replicates 2.0, Standard deviation 0.8601032130289737 %",94.3%
same,inhibition,"PRVABC59, Concentration 99.01 uM, Number of replicates 2.0, Standard deviation 0.9406367368140138 %",94.2%
same,inhibition,"PRVABC59, Concentration 99.01 uM, Number of replicates 2.0, Standard deviation 1.3348561042489029 %",88.7%
same,inhibition,"PRVABC59, Concentration 99.01 uM, Number of replicates 2.0, Standard deviation 1.4059433391708933 %",94.2%
same,inhibition,"PRVABC59, Concentration 99.01 uM, Number of replicates 2.0, Standard deviation 1.7588979073405244 %",89.5%
same,inhibition,"PRVABC59, Concentration 99.5 uM, Number of replicates 2.0, Standard deviation 0.12741970111728718 %",93.3%
same,inhibition,"PRVABC59, Concentration 99.5 uM, Number of replicates 2.0, Standard deviation 0.16892187143335857 %",101%
same,inhibition,"PRVABC59, Concentration 99.9 uM, Number of replicates 2.0, Standard deviation 1.5690280406728871 %",94.6%
same,inhibition,"PRVABC59, Concentration 100.0 uM, Number of replicates 2.0, Standard deviation 4.458993610342439 %",98%
same,inhibition,"PRVABC59, Concentration 198.0 uM, Number of replicates 2.0, Standard deviation 0.0026488451352126683 %",96.7%
same,inhibition,"PRVABC59, Concentration 198.0 uM, Number of replicates 2.0, Standard deviation 0.013907785659018856 %",98.8%
same,inhibition,"PRVABC59, Concentration 198.0 uM, Number of replicates 2.0, Standard deviation 0.021082865149513456 %",97.6%
same,inhibition,"PRVABC59, Concentration 198.0 uM, Number of replicates 2.0, Standard deviation 0.03251443916482027 %",97.8%
same,inhibition,"PRVABC59, Concentration 198.0 uM, Number of replicates 2.0, Standard deviation 0.03514709991020475 %",97.2%
same,inhibition,"PRVABC59, Concentration 198.0 uM, Number of replicates 2.0, Standard deviation 0.0599254007371534 %",99.1%
same,inhibition,"PRVABC59, Concentration 198.0 uM, Number of replicates 2.0, Standard deviation 0.06866497124437239 %",99.6%
same,inhibition,"PRVABC59, Concentration 198.0 uM, Number of replicates 2.0, Standard deviation 0.07418384817578288 %",97.3%
same,inhibition,"PRVABC59, Concentration 198.0 uM, Number of replicates 2.0, Standard deviation 0.0745722735316593 %",98.9%
same,inhibition,"PRVABC59, Concentration 198.0 uM, Number of replicates 2.0, Standard deviation 0.07483122376891023 %",96.4%
same,inhibition,"PRVABC59, Concentration 198.0 uM, Number of replicates 2.0, Standard deviation 0.07712401232790286 %",99.5%
same,inhibition,"PRVABC59, Concentration 198.0 uM, Number of replicates 2.0, Standard deviation 0.08816716098733327 %",99.7%
same,inhibition,"PRVABC59, Concentration 198.0 uM, Number of replicates 2.0, Standard deviation 0.09263944737652126 %",98.7%
same,inhibition,"PRVABC59, Concentration 198.0 uM, Number of replicates 2.0, Standard deviation 0.09449525741015294 %",99.7%
same,inhibition,"PRVABC59, Concentration 198.0 uM, Number of replicates 2.0, Standard deviation 0.3759148225392137 %",97%
same,inhibition,"PRVABC59, Concentration 198.0 uM, Number of replicates 2.0, Standard deviation 0.4983928899622956 %",97.6%
same,inhibition,"PRVABC59, Concentration 198.0 uM, Number of replicates 2.0, Standard deviation 0.5225777631622108 %",97.2%
same,inhibition,"PRVABC59, Concentration 198.0 uM, Number of replicates 2.0, Standard deviation 0.6944775623239552 %",94.7%
same,inhibition,"PRVABC59, Concentration 198.0 uM, Number of replicates 2.0, Standard deviation 1.5146538856468006 %",93.1%
same,inhibition,"PRVABC59, Concentration 200.0 uM, Number of replicates 1.0",97.4%
NC(=O)c1cccc(NC(=O)[C@@H](NC(=O)c2ccc(Oc3ccc(C(F)(F)F)cc3)cc2)c2ccc(OCc3ccccc3)cc2)c1,inhibition,"PRVABC59, Concentration 49.5 uM, Number of replicates 2.0, Standard deviation 0.46044521626223894 %",6.3%
same,inhibition,"PRVABC59, Concentration 99.01 uM, Number of replicates 2.0, Standard deviation 0.010097036204057861 %",14.7%
same,inhibition,"PRVABC59, Concentration 198.0 uM, Number of replicates 2.0, Standard deviation 0.34129506399757725 %",30.3%
O=C(NCc1ccc(-c2ccccc2)cc1)c1cc(Cl)ccc1NS(=O)(=O)c1ccc(Oc2ccccc2Cl)cc1,inhibition,[1],9%
O=C(NCc1ccccc1)c1cc(Cl)ccc1NS(=O)(=O)c1ccc(Oc2ccccc2Cl)cc1,inhibition,[1],11.2%
O=C(NCc1cccc(-c2ccccc2)c1)c1cc(Cl)ccc1NS(=O)(=O)c1ccc(Oc2ccccc2Cl)cc1,inhibition,[1],54.4%
O=C(NCc1coc(-c2ccccc2)n1)c1cc(Cl)ccc1NS(=O)(=O)c1ccc(Oc2ccccc2Cl)cc1,inhibition,[1],45.4%
O=C(NCc1nnc(-c2ccccc2)o1)c1cc(Cl)ccc1NS(=O)(=O)c1ccc(Oc2ccccc2Cl)cc1,inhibition,[1],54.2%
O=C(NCc1ccccc1-c1ccccc1)c1cc(Cl)ccc1NS(=O)(=O)c1ccc(Oc2ccccc2Cl)cc1,inhibition,[1],13.1%
